Experimental findings from PMC7862700, “An all-to-all approach to the identification of sequence-specific readers for epigenetic DNA modifications on cytosine” are described below.

Experiment in all cases: DAPPL (digital affinity profiling via proximity ligation, sequencing); 10 mM Tris-HCl pH 7.5, 50 mM NaCl, 1 mM DTT, 4% glycerol, room temperature, 30 min; GST-TFs on glutathione beads, 16-mer random dsDNA library, 0.1% formaldehyde crosslink after washing; high values mean tight binding
Holding throughout (conditions): protein: recombinant; tags: N-terminal GST; dsDNA, one strand shown

Experiment [1] has as its target T1, ERF (Homo sapiens, UniProt P50548 1-548).
T1 sequence: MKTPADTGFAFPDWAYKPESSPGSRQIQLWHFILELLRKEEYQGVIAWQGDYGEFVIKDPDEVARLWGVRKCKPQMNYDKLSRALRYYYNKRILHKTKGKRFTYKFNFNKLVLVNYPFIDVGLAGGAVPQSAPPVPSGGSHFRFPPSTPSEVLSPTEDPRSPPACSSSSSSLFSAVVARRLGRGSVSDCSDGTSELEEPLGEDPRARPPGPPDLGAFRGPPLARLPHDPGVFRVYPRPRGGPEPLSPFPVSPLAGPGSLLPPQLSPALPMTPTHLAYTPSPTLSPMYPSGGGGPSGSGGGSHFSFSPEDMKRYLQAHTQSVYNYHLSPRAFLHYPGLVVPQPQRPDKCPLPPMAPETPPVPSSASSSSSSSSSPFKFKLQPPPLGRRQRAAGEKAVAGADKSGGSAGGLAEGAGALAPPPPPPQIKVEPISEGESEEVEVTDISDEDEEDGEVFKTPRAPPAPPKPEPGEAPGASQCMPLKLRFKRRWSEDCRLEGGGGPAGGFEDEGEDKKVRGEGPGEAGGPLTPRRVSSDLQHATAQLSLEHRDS
Summed up:
(§1)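 Pools were built from human transcription factors expressed in yeast as GST fusions, captured on glutathione beads and DNA-barcoded, along with a tag-only sample. Incubation with 200 nmole of a 16-mer random double-stranded DNA library lasted 30 min at room temperature in Tris/NaCl/DTT/glycerol buffer, and was followed by washing, 0.1% formaldehyde crosslinking, proximity ligation, PCR amplification and Illumina NextSeq500 sequencing. Binding signal is the quotient of each hexamer's read frequency for a factor and its frequency for the tag-only sample.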

The target of experiment [2] is T2, ETV3L (Homo sapiens, UniProt Q6ZN32 1-361).
T2 sequence: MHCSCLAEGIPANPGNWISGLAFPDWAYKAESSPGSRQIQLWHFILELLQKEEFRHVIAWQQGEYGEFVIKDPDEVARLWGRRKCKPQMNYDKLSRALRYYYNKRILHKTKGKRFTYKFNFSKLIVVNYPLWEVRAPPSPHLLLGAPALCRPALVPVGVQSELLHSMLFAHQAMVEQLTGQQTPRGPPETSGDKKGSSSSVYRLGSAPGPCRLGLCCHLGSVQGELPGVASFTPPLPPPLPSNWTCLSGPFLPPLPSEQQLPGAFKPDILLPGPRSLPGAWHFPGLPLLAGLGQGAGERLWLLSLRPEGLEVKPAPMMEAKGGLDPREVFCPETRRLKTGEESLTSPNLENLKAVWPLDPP
The method in brief: as §1

The target of experiment [3] is T3, ETS2 (Homo sapiens, UniProt P15036 1-469).
T3 sequence: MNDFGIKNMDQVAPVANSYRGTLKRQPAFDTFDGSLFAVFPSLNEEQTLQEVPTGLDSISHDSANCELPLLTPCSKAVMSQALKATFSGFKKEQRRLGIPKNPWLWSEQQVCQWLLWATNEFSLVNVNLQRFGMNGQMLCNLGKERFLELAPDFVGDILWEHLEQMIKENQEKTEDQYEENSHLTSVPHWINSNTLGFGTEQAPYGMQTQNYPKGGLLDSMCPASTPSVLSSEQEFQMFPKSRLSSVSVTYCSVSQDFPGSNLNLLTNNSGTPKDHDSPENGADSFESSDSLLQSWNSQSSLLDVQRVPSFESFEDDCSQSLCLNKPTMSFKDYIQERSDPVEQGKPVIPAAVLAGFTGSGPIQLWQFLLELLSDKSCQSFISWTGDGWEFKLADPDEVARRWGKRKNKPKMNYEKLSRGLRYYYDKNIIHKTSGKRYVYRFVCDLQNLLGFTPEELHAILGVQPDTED
Summed up:
as §1

For experiment [4], the target named is T4, SPDEF (Homo sapiens, UniProt O95238 1-335).
T4 sequence: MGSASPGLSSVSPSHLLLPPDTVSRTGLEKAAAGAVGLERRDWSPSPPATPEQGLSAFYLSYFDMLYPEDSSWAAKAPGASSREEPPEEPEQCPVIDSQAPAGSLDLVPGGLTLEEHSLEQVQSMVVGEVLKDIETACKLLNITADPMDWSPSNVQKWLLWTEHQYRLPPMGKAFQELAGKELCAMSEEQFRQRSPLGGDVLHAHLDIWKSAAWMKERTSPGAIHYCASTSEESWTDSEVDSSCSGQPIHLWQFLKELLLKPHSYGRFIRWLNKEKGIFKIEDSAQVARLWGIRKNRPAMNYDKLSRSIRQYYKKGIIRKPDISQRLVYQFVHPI
Summed up: as §1

Experiment [5] deals with T5, ETV7 (Homo sapiens, UniProt Q9Y603 1-341).
T5 sequence: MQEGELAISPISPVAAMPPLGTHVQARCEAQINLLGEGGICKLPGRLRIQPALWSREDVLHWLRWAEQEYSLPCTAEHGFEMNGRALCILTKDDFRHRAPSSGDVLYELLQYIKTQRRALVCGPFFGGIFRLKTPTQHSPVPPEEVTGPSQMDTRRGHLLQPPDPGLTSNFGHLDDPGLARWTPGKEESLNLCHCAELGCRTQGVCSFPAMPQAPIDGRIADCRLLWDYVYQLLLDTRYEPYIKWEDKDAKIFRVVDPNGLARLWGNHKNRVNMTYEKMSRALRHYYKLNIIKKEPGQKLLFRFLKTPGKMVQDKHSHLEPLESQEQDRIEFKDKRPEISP
The method in brief: as §1

Experiment [6] deals with T6, ELF5 (Homo sapiens, UniProt Q9UKW6-2 1-255).
T6 sequence: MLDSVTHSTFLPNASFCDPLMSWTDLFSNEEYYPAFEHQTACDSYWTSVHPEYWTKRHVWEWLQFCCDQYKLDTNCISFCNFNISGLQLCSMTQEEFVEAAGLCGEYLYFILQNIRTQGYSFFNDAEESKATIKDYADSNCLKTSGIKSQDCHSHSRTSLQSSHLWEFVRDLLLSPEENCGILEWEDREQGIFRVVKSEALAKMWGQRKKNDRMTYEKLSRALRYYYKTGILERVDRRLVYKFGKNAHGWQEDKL
Summed up:
as §1

In experiment [7] the target is T7, ETV3 (Homo sapiens, UniProt P41162-2 1-143).
T7 sequence: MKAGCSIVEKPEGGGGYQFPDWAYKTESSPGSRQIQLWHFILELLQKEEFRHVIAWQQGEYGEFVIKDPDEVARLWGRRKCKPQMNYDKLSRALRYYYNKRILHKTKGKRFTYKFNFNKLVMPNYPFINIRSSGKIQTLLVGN
The method in brief:
as §1

Experiment [8] addresses ETV6 (Homo sapiens, UniProt P41212 1-452). Summed up: as §1

Sequence of ETV6 (P41212 whole entry): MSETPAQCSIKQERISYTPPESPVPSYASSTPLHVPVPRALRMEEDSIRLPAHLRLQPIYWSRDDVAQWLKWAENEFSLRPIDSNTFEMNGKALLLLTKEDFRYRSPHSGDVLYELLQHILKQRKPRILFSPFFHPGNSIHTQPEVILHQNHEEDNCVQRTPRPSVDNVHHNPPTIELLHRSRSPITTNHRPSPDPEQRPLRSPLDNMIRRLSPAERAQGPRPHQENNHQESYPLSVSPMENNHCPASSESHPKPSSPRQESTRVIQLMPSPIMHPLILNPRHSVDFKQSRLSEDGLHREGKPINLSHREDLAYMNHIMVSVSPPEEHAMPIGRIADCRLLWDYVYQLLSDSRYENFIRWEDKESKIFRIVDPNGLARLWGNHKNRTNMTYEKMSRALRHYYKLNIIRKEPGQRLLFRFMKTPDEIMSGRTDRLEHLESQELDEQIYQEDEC

For the sequence ATTACT, the binding signal in experiment [1] is 1.37 fold enrichment (6-mer frequency, TF over GST control); in experiment [2] it was 1.23 fold enrichment (6-mer frequency, TF over GST control); in experiment [3], 1.31 fold enrichment (6-mer frequency, TF over GST control); in experiment [4], 1.26 fold enrichment (6-mer frequency, TF over GST control); in experiment [5], 1.25 fold enrichment (6-mer frequency, TF over GST control); in experiment [6] it was 1.25 fold enrichment (6-mer frequency, TF over GST control). In addition, the binding signal is 1.29 fold enrichment (6-mer frequency, TF over GST control) in experiment [7] and 1.37 fold enrichment (6-mer frequency, TF over GST control) in experiment [8].
On to CCTTAT, for which the binding signal is 1.41 fold enrichment (6-mer frequency, TF over GST control) in experiment [1]; 1.46 fold enrichment (6-mer frequency, TF over GST control) in experiment [2]; 1.41 fold enrichment (6-mer frequency, TF over GST control) in experiment [3]; 1.71 fold enrichment (6-mer frequency, TF over GST control) in experiment [4]; 1.49 fold enrichment (6-mer frequency, TF over GST control) in experiment [5]; 1.73 fold enrichment (6-mer frequency, TF over GST control) in experiment [6]. Besides, the binding signal in experiment [7] was 1.39 fold enrichment (6-mer frequency, TF over GST control); in experiment [8], 1.42 fold enrichment (6-mer frequency, TF over GST control).
Regarding TACGTT, the binding signal was 1.3 fold enrichment (6-mer frequency, TF over GST control) in experiment [1]; 1.32 fold enrichment (6-mer frequency, TF over GST control) in experiment [2]; 1.21 fold enrichment (6-mer frequency, TF over GST control) in experiment [3]; 1.22 fold enrichment (6-mer frequency, TF over GST control) in experiment [4]; 1.34 fold enrichment (6-mer frequency, TF over GST control) in experiment [5]; 1.27 fold enrichment (6-mer frequency, TF over GST control) in experiment [6]. Besides, the binding signal in experiment [7] is 1.27 fold enrichment (6-mer frequency, TF over GST control); in experiment [8], 1.38 fold enrichment (6-mer frequency, TF over GST control).
In the case of CGATAA, the binding signal in experiment [1] was 1.11 fold enrichment (6-mer frequency, TF over GST control); in experiment [2], 1.09 fold enrichment (6-mer frequency, TF over GST control); in experiment [3], 1.14 fold enrichment (6-mer frequency, TF over GST control); in experiment [4] it was 1.02 fold enrichment (6-mer frequency, TF over GST control); in experiment [5] it was 1.08 fold enrichment (6-mer frequency, TF over GST control); in experiment [6], 1.03 fold enrichment (6-mer frequency, TF over GST control). For the same sequence, the binding signal in experiment [7] is 1.06 fold enrichment (6-mer frequency, TF over GST control); in experiment [8], 1.09 fold enrichment (6-mer frequency, TF over GST control).
In the case of CAGGAT, the binding signal in experiment [1] was 1.15 fold enrichment (6-mer frequency, TF over GST control); in experiment [2], 1.3 fold enrichment (6-mer frequency, TF over GST control); in experiment [3] it was 1.19 fold enrichment (6-mer frequency, TF over GST control); in experiment [4] it was 2.03 fold enrichment (6-mer frequency, TF over GST control); in experiment [5], 1.09 fold enrichment (6-mer frequency, TF over GST control); in experiment [6] it was 1.28 fold enrichment (6-mer frequency, TF over GST control). In addition, the binding signal is 1.22 fold enrichment (6-mer frequency, TF over GST control) in experiment [7] and 1.19 fold enrichment (6-mer frequency, TF over GST control) in experiment [8].
For AATTCT, the binding signal in experiment [1] is 1.33 fold enrichment (6-mer frequency, TF over GST control); in experiment [2] it was 1.29 fold enrichment (6-mer frequency, TF over GST control); in experiment [3], 1.29 fold enrichment (6-mer frequency, TF over GST control); in experiment [4] it was 1.23 fold enrichment (6-mer frequency, TF over GST control); in experiment [5] it was 1.26 fold enrichment (6-mer frequency, TF over GST control); in experiment [6] it was 1.22 fold enrichment (6-mer frequency, TF over GST control). Moreover, the binding signal is 1.25 fold enrichment (6-mer frequency, TF over GST control) in experiment [7] and 1.25 fold enrichment (6-mer frequency, TF over GST control) in experiment [8].
CGCTCT: the binding signal is 1.3 fold enrichment (6-mer frequency, TF over GST control) in experiment [1]; 1.37 fold enrichment (6-mer frequency, TF over GST control) in experiment [2]; 1.31 fold enrichment (6-mer frequency, TF over GST control) in experiment [3]; 1.25 fold enrichment (6-mer frequency, TF over GST control) in experiment [4]; 1.18 fold enrichment (6-mer frequency, TF over GST control) in experiment [5]; 1.24 fold enrichment (6-mer frequency, TF over GST control) in experiment [6]. Moreover, the binding signal is 1.25 fold enrichment (6-mer frequency, TF over GST control) in experiment [7] and 1.26 fold enrichment (6-mer frequency, TF over GST control) in experiment [8].
